The whole screen tested about 39,000 compounds, of which about 1,500 (3.8%) were called active. The sample holds actives, similar compounds and a random draw of the others, so the mix is not that of the screen.

For this experiment, the system named is HSkMC (human skeletal muscle cells). Briefly: cytotoxicity call (relative viability < 0.9). Particulars: 10 µM.
As to `CSCC[C@H](NC(=O)[C@H](Cc1c[nH]c2ccccc12)NC(=O)CNC(=O)[C@@H](NC(=O)[C@H](Cc1ccc(OS(=O)(=O)O)cc1)NC(=O)[C@H](CC(=O)O)NC(=O)[C@H](CCC(N)=O)NC(=O)[C@@H]1CCC(=O)N1)[C@@H](C)O)C(=O)N[C@@H](CC(=O)O)C(=O)N[C@@H](Cc1ccccc1)C(N)=O`, the cytotoxicity call is “inactive”.
The value for `CO[C@H]1CN(C)C(=O)c2cc(NC(=O)c3ccccc3)ccc2OC[C@H](C)N(C(=O)CN(C)C)C[C@@H]1C` was “inactive”.
The value for `C[C@H](CO)N1C[C@H](C)[C@@H](CN(C)C(=O)NC2CCCCC2)Oc2c(NC(=O)Nc3cccc4ccccc34)cccc2C1=O` was “active”.
Take `C[C@H]1CN([C@@H](C)CO)C(=O)Cc2cc(NC(=O)Nc3ccc(C(F)(F)F)cc3)ccc2O[C@H]1CN(C)CC1CCCCC1`: the cytotoxicity call is “active”.
With `C[C@@H]1CN([C@@H](C)CO)C(=O)c2cccc(NC(=O)Nc3cccc4ccccc34)c2O[C@H]1CN(C)C(=O)Nc1ccc(C(F)(F)F)cc1` the entry was “active”.
The value for `COC(=O)[C@H](Cc1ccc(-n2cc(-c3cccc(/C=C/C(=O)NO)c3)nn2)cc1)N1CC2=C[C@H]([C@@H](O)Cc3ccccc3)n3c(=O)n(C)c(=O)n3[C@@H]2[C@@H](C2CC2)O1` was “inactive”; that for `C[C@H](CO)N1C[C@H](C)[C@H](CN(C)Cc2ccncc2)OCCCC[C@H](C)Oc2ccc(NC(=O)NC3CCCCC3)cc2C1=O` was “inactive”.
The value for `Cc1cc(C(=O)Nc2cccc3c2O[C@H](CN(C)Cc2ccc4c(c2)OCO4)[C@@H](C)CN([C@@H](C)CO)C3=O)n(C)n1` was “inactive”; that for `C[C@@H]1CCCCO[C@H](CN(C)Cc2ccc(Cl)c(Cl)c2)[C@H](C)CN([C@@H](C)CO)C(=O)c2cc(NS(=O)(=O)c3ccc(Cl)cc3)ccc2O1` was “inactive”; that for `COc1ccc(NC(=O)Nc2ccc3c(c2)C(=O)N([C@H](C)CO)C[C@H](C)[C@@H](CN(C)Cc2ccc4c(c2)OCO4)OCCCC[C@H](C)O3)cc1` was “inactive”.
Take `CCS(=O)(=O)Nc1ccc2c(c1)CC(=O)N2`: the cytotoxicity call was “inactive”.
As for `Clc1ccc(/C=N/Cc2ccc(-c3cccs3)s2)cc1`, the cytotoxicity call is “inactive”.
The value for `COc1ccc(-c2ccc3c(c2)O[C@H](CN(C)CC2CCOCC2)[C@H](C)CN([C@H](C)CO)S3(=O)=O)cc1` was “inactive”; that for `C[C@@H]1CCCCO[C@@H](CN(C)C(=O)c2ccccc2)[C@@H](C)CN([C@@H](C)CO)C(=O)c2cc(NC(=O)Cc3ccccc3)ccc2O1` was “inactive”.
The value for `C[C@H]1CN([C@@H](C)CO)C(=O)c2c(c3ccccc3n2C)-c2ccccc2CO[C@H]1CN(C)Cc1ccccc1C(F)(F)F` was “inactive”; that for `COc1ccc(S(=O)(=O)N(C)C[C@H]2Oc3ncc(C#CC4(O)CCCC4)cc3C(=O)N([C@@H](C)CO)C[C@@H]2C)cc1` was “inactive”; that for `C=C1C(=O)OC2C1CCC(C)=CCCC1(C)OC21` (stereo unspecified) was “active”.
As to `C[C@H](CO)N1C[C@H](C)[C@H](CN(C)Cc2ccccc2C(F)(F)F)OCc2ccccc2-c2c(n(C)c3ccccc23)C1=O`, the cytotoxicity call is “active”.
In the case of `COc1ccc(-c2oc3cc(O[C@@H]4O[C@@H](C)[C@H](O)[C@@H](O)[C@H]4O)cc(O)c3c(=O)c2O[C@@H]2O[C@H](CO)[C@@H](O)[C@H](O)[C@H]2O)cc1`, the cytotoxicity call is “inactive”.
With `COc1cccc2c1C(=O)c1c(O)c3c(c(O)c1C2=O)C[C@@](O)(C(=O)CO)C[C@@H]3O[C@H]1C[C@H](N)[C@H](O)[C@H](C)O1` the entry was “active”.
Take `COc1ccc(S(=O)(=O)Nc2ccc3c(c2)C(=O)N([C@H](C)CO)C[C@H](C)[C@H](CN(C)Cc2ccc(Cl)c(Cl)c2)OCCCC[C@@H](C)O3)cc1`: the cytotoxicity call was “inactive”.
On to `C[C@H]1CN([C@@H](C)CO)C(=O)c2cc(NC(=O)Nc3ccccc3)ccc2O[C@@H]1CN(C)Cc1ccc(Oc2ccccc2)cc1`, for which the cytotoxicity call was “inactive”.
With `C[C@H]1CCCCO[C@@H](CN(C)Cc2ccc(C(F)(F)F)cc2)[C@@H](C)CN([C@@H](C)CO)C(=O)c2cc(NS(=O)(=O)c3ccc(Cl)cc3)ccc2O1`, the cytotoxicity call was “inactive”.
Regarding `CNC1CCC(c2ccc(Cl)c(Cl)c2)c2ccccc21.Cl` (stereo unspecified), the cytotoxicity call was “active”.
With `O=C1C=CC(=O)N1c1ccc(O)cc1` the entry was “active”; with `O=c1[nH]c(=O)n([C@H]2C[C@H](O)[C@@H](CO)O2)cc1C(F)(F)F`, “inactive”.
As to `C[C@@H]1CN([C@H](C)CO)C(=O)c2cc(NC(=O)Nc3ccc(C(F)(F)F)cc3)ccc2O[C@H]1CN(C)C(=O)Nc1ccc(F)cc1`, the cytotoxicity call is “inactive”.
The value for `O=C1O[C@@H](c2ccccc2)[C@@H](c2ccccc2)N2[C@@H](c3ccc(OCCO)cc3)[C@]3(C(=O)Nc4ccccc43)[C@@H](C(=O)N3CCCCCCC3)[C@H]12` was “inactive”.
For `O=C(C[C@@H]1C[C@H]2c3cc(NC(=O)Nc4ccccc4F)ccc3O[C@H]2[C@@H](CO)O1)NCc1ccc(Oc2ccccc2)cc1`, the cytotoxicity call was “inactive”.
With `C[C@H]1CN([C@@H](C)CO)C(=O)c2cc(NC(=O)Nc3ccc(F)cc3)ccc2O[C@@H]1CN(C)Cc1ccc(Oc2ccccc2)cc1` the entry was “inactive”.
The value for `C[C@H](CO)N1C[C@H](C)[C@H](CN(C)C(=O)Nc2ccc(F)cc2)OCCCC[C@H](C)Oc2ccc(NC(=O)C3CCCCCC3)cc2C1=O` was “inactive”; that for `COc1ccc(NC(=O)Nc2ccc3c(c2)CC(=O)N([C@@H](C)CO)C[C@H](C)[C@H](CN(C)C(=O)Nc2cccc4ccccc24)O3)cc1` was “inactive”.
Consider `C[C@@H]1CCCCO[C@H](CN(C)C(=O)Nc2ccc(F)cc2)[C@@H](C)CN([C@@H](C)CO)C(=O)c2cc(NC(=O)Nc3ccccc3)ccc2O1`, for which the cytotoxicity call was “inactive”.
The value for `CCc1c(c/2[nH]c1/C=C/1\N=C(/C(=C/3\N=C(/C=C/4\N/C(=C2)C(=C4C)C=C)[C@@H](C)[C@@H]3CCC(=O)O)CC(=O)N[C@@H](CC(=O)O)C(=O)O)C(=C1C)C(=O)O)C` was “inactive”.
With `COc1ccc(NC(=O)Nc2ccc3c(c2)C(=O)N([C@@H](C)CO)C[C@H](C)[C@H](CN(C)C(=O)NC2CCCCC2)OCCCC[C@H](C)O3)cc1` the entry was “inactive”.
Take `C[C@H]1CCCCO[C@H](CN(C)C(=O)Nc2cccc3ccccc23)[C@@H](C)CN([C@@H](C)CO)C(=O)c2cc(NS(=O)(=O)c3ccc(Cl)cc3)ccc2O1`: the cytotoxicity call is “inactive”.
The value for `C[C@@H]1CN([C@H](C)CO)C(=O)c2c(c3ccccc3n2C)-c2ccccc2CO[C@H]1CN(C)Cc1ccccc1C(F)(F)F` was “active”; that for `CC(C)(C)NCC(O)COc1ccccc1C1CCCC1.O=S(=O)(O)O` (stereo unspecified) was “inactive”; that for `COc1ccc(NC(=O)Nc2ccc3c(c2)CC(=O)N([C@@H](C)CO)C[C@H](C)[C@H](CN(C)Cc2ccc(-c4ccccc4)cc2)O3)cc1` was “inactive”.
As to `COc1ccc2[nH]cc(CCNC(C)=O)c2c1`, the cytotoxicity call was “inactive”.
The value for `C[C@@H]1CN([C@H](C)CO)S(=O)(=O)c2ccc(-c3cncnc3)cc2O[C@H]1CN(C)C(=O)c1cccc(F)c1` was “inactive”; that for `COc1ccc(S(=O)(=O)N(C)C[C@H]2Oc3ccc(NC(=O)CCCN(C)C)cc3CC(=O)N([C@@H](C)CO)C[C@@H]2C)cc1` was “inactive”; that for `Cc1ccc(S(=O)(=O)N(C)C[C@H]2Oc3ccc(NS(=O)(=O)c4cccs4)cc3CC(=O)N([C@@H](C)CO)C[C@@H]2C)cc1` was “inactive”.
Take `C[C@H](CO)N1C[C@H](C)[C@H](CN(C)S(=O)(=O)c2ccccc2)OCCCC[C@H](C)Oc2ccc(NC(=O)NC3CCCCC3)cc2C1=O`: the cytotoxicity call is “inactive”.
For `C[C@@H]1CN([C@H](C)CN(C)C)C(=O)c2cc(NC(=O)Cc3cn(C)c4ccccc34)ccc2O[C@H]1CN(C)S(=O)(=O)c1ccc(Cl)cc1`, the cytotoxicity call is “active”.

These data come from the antibiotic and cytotoxicity screens of Wong et al. (2023).
